Reference: paper PMC4336329 (PLoS ONE, 2015)
Hit rate of the full screen: of about 310,000 compounds, about 14,000 (4.5%) showed an effect of 50% or more. The effect is printed as a negative number. The list comes from a sample in which strong results are over-represented; it also holds similar structures and randomly drawn compounds.
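Also: peak tail current of the secondary pulse compared with the same well before compound.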

The compounds below were run against human ether-à-go-go-related gene (hERG) potassium channel (human, UniProt Q12809) (assay: primary screen, population patch clamp on CHO cells stably expressing hERG; higher = less effect of the substance).
human ether-à-go-go-related gene (hERG) potassium channel, sequence (Q12809 whole entry, looked up): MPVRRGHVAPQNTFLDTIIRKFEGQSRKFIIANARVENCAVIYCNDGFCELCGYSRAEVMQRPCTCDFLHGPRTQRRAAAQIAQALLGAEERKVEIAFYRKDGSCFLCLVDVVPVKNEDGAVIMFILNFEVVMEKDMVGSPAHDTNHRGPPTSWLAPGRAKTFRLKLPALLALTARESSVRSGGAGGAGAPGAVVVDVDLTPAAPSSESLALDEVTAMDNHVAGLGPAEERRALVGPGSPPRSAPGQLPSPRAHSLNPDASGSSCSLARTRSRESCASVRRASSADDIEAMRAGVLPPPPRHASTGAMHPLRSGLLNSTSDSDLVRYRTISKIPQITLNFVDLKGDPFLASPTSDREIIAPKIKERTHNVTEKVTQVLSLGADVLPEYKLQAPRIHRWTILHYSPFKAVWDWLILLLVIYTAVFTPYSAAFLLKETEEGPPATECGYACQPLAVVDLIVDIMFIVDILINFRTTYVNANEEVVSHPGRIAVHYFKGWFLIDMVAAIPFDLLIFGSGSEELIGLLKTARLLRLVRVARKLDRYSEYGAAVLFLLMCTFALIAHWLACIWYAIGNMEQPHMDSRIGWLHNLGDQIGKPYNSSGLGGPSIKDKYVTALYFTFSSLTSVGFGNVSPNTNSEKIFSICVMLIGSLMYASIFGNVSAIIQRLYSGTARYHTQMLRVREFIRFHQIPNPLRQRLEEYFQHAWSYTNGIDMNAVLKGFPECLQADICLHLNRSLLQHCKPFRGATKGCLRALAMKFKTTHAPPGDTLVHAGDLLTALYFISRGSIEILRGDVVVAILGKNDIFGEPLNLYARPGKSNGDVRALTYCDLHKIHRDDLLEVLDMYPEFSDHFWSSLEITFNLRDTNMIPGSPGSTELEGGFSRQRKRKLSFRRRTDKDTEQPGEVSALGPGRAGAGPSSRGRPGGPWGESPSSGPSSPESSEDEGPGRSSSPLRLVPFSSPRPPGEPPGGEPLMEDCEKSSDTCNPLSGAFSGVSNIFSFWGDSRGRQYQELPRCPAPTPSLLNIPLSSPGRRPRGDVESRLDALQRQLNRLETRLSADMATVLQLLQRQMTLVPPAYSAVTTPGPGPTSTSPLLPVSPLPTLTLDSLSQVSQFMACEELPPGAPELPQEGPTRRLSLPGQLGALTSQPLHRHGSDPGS
In the case of COc1ccc(CNC(=O)CCn2ccc3cc(S(=O)(=O)N4CCCC4)ccc32)cc1, the “hERG current change (%, negative = inhibition) at 10uM” value is reported as -12.4%.
Clc1ccc(CSc2ccc(-c3cccnc3)nn2)cc1 was tested, and the “hERG current change (%, negative = inhibition) at 10uM” value was -48.6%.
CCSC1=N/C(=C\c2cccc(F)c2)C(=O)S1 was tested, and the “hERG current change (%, negative = inhibition) at 10uM” value was 10.4%.
With OCCOCCn1c(C(CO)Nc2nc(-c3cccc(Br)c3)cs2)nc2ccccc21 (centres unmarked) the “hERG current change (%, negative = inhibition) at 10uM” value was -12.5%.
For O=C(O)c1ccc(/C=C2\SC(=S)N(NC(=O)c3ccccc3[N+](=O)[O-])C2=O)cc1, the “hERG current change (%, negative = inhibition) at 10uM” value was 12.4%.
With O=C(CCNC(=O)c1ccccc1Cl)Nc1cc(S(=O)(=O)N2CCOCC2)ccc1N1CCCC1 the “hERG current change (%, negative = inhibition) at 10uM” value was -8.58%.
With CCOC(=O)C(C(=O)Nc1cccc(C)c1)C1CCCCC1 (centres unmarked) the “hERG current change (%, negative = inhibition) at 10uM” value was -6.99%.
In the case of CN1CCN(NC(=O)c2cc(S(=O)(=O)Nc3ccc(Cl)cc3)ccc2Cl)CC1.Cl, the “hERG current change (%, negative = inhibition) at 10uM” value is reported as 5.84%.
With COc1ccc(NC(=O)c2ccc3ccccc3c2)cc1 the “hERG current change (%, negative = inhibition) at 10uM” value was 11%.
For c1coc(CSc2ncnc3c2oc2ccccc23)c1, the “hERG current change (%, negative = inhibition) at 10uM” value was 13.9%.
In the case of O=C(N/C(=C\c1ccco1)C(=O)N1CCCC(CO)C1)c1ccccc1 (centres unmarked), the “hERG current change (%, negative = inhibition) at 10uM” value is reported as 15.6%.
Cc1ccc2sc(N3CCN(CCNC(=O)c4ccco4)CC3)nc2c1C.Cl was tested, and the “hERG current change (%, negative = inhibition) at 10uM” value was -58.2%.
For COc1ccc(S(=O)(=O)N(CC(=O)NCc2cccnc2)Cc2ccccc2)cc1, the “hERG current change (%, negative = inhibition) at 10uM” value was -76.5%.
For CCOC(=O)c1c(NC(=O)Cn2nc(C(F)(F)F)cc2C)sc2c1CCC2, the “hERG current change (%, negative = inhibition) at 10uM” value was -4.65%.
For O=C(NCc1ccccc1CN1CCCCC1)c1ccc(Cl)cc1N1CCCC1=O, the “hERG current change (%, negative = inhibition) at 10uM” value was -30.4%.
O=C(CSc1nc2c(cnn2-c2ccccc2)c(=O)[nH]1)N1N=C(c2cccs2)CC1c1ccc(F)cc1 (centres unmarked) was tested, and the “hERG current change (%, negative = inhibition) at 10uM” value was 16%.
In the case of COc1ccc(NC(=O)CN(C)C(=O)c2ccc(N3CCCC3)c([N+](=O)[O-])c2)cc1, the “hERG current change (%, negative = inhibition) at 10uM” value is reported as -54%.
In the case of Cc1occc1C(=O)NNC(=S)NCc1ccccc1, the “hERG current change (%, negative = inhibition) at 10uM” value is reported as 6.47%.
In the case of Cc1ccc(C(=O)Nc2nc3ccccc3s2)s1, the “hERG current change (%, negative = inhibition) at 10uM” value is reported as 8.75%.
In the case of O=C(O)C(=O)O.c1ccc(-c2ccc(OCCCNC3CCCC3)cc2)cc1, the “hERG current change (%, negative = inhibition) at 10uM” value is reported as -86.1%.
For COc1cc(NC(=O)C(C)Oc2ccccc2)cc(OC)c1 (centres unmarked), the “hERG current change (%, negative = inhibition) at 10uM” value was -2.9%.
With O=C(c1cccc(Cl)c1)N1CCC(C(=O)N2CCN(Cc3ccccc3)CC2)CC1 the “hERG current change (%, negative = inhibition) at 10uM” value was -56.2%.
For CCOC(=O)c1[nH]c(C)c(C(=O)N2CCc3ccccc32)c1C, the “hERG current change (%, negative = inhibition) at 10uM” value was -12.6%.
For Cc1cc(-c2ccccc2)oc(=O)c1NC(=O)c1ccccc1, the “hERG current change (%, negative = inhibition) at 10uM” value was 3.11%.
In the case of O=C(O)c1ccccc1-n1c2ccccc2c2ccccc21, the “hERG current change (%, negative = inhibition) at 10uM” value is reported as 19%.
Cc1noc(C)c1S(=O)(=O)N1CCC(C(=O)O)CC1 was tested, and the “hERG current change (%, negative = inhibition) at 10uM” value was -3.88%.
